13 compounds from ChEMBL document CHEMBL2218924, “A broad activity screen in support of a chemogenomic map for kinase signalling research and drug discovery” (Biochem J, 2013) can be followed below.

Assay [1] concerns the target T1, cGMP-dependent protein kinase 1 (Homo sapiens) (UniProt Q13976).
T1 sequence (whole entry): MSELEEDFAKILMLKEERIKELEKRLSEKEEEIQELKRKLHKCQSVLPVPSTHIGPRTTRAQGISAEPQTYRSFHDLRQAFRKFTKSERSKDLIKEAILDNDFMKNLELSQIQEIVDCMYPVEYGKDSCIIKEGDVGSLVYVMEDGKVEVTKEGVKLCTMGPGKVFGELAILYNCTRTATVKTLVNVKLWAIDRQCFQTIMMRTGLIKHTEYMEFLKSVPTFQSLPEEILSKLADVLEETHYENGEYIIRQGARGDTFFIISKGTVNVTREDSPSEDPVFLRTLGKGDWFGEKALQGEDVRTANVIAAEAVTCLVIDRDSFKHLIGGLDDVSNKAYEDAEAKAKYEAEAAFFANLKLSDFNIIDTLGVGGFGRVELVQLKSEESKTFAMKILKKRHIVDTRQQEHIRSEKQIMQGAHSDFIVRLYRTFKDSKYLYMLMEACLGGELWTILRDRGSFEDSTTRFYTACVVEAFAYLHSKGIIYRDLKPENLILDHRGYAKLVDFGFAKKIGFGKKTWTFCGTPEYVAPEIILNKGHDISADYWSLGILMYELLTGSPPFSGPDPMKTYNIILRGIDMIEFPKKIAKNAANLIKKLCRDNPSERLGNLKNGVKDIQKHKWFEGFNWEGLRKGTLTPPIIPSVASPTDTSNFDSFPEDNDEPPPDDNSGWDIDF
Particulars: at 1 µM.

The target of assay [2] is T1, cGMP-dependent protein kinase 1 (Homo sapiens). Particulars: at 10 µM.
The target is the same in assay [3]. To be noted: at 1 µM. The source holds these as a separate data set.
For assay [4] the target is unchanged. Particulars: at 10 µM. This is another data set of the same source.
The target in assay [5] is T2, MAP kinase-activated protein kinase 5 (Homo sapiens) (UniProt Q8IW41).
T2 sequence (whole entry): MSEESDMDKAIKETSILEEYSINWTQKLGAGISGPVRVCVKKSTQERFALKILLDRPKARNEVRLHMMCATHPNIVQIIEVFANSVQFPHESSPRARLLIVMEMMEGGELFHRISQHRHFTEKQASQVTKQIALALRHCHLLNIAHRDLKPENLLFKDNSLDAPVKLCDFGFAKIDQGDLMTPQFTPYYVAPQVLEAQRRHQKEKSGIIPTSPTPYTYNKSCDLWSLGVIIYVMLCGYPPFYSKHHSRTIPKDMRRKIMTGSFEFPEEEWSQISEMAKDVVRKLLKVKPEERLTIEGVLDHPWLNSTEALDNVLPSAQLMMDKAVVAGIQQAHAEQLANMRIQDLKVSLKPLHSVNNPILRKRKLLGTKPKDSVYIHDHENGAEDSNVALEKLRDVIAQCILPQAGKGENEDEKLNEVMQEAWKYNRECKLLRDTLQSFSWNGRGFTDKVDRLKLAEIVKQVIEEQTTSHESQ
To be noted: at 1 µM.

The target of assay [6] is T2, MAP kinase-activated protein kinase 5 (Homo sapiens). To be noted: at 10 µM.
For assay [7], the target named is Serine/threonine-protein kinase N2 (Homo sapiens) (UniProt Q16513). Particulars: at 1 µM.
The target is the same in assay [8]. Particulars: at 10 µM.
The target of assay [9] is Tyrosine-protein kinase FRK (Homo sapiens) (UniProt P42685). Particulars: at 1 µM.
Assay [10] has the same target. To be noted: at 10 µM.
Assay [11] concerns the target T3, Phosphorylase b kinase gamma catalytic chain, liver/testis isoform (Homo sapiens) (UniProt P15735).
T3 sequence (whole entry): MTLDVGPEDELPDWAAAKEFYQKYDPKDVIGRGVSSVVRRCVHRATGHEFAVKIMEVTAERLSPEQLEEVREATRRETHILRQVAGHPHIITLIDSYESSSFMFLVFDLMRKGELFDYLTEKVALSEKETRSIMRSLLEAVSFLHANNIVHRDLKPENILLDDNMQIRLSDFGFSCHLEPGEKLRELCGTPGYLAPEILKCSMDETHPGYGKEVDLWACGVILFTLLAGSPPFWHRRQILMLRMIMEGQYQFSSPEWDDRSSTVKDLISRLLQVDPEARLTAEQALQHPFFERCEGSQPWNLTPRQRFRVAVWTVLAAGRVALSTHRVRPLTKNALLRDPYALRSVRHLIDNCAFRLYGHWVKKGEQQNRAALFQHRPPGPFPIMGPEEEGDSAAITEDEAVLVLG
To be noted: at 1 µM.

Assay [12] deals with T3, Phosphorylase b kinase gamma catalytic chain, liver/testis isoform (Homo sapiens). Particulars: at 10 µM.
Assay [13] concerns the target Serine/threonine-protein kinase pim-1 (Homo sapiens) (UniProt P11309). To be noted: at 1 µM.
The target is the same in assay [14]. Particulars: at 10 µM.
Assay [15] deals with Serine/threonine-protein kinase pim-2 (Homo sapiens) (UniProt Q9P1W9). Particulars: at 1 µM.
Assay [16] has the same target. To be noted: at 10 µM.
Assay [17] concerns the target Serine/threonine-protein kinase pim-3 (Homo sapiens) (UniProt Q86V86). Particulars: at 1 µM.
Assay [18] shares this target. To be noted: at 10 µM.
Assay [19] deals with Serine/threonine-protein kinase PLK1 (Homo sapiens) (UniProt P53350). Particulars: at 1 µM.
Assay [20] shares this target. Particulars: at 10 µM.

Structures are written as SMILES.

Chain of Serine/threonine-protein kinase PLK1 (Homo sapiens) (P53350 whole entry): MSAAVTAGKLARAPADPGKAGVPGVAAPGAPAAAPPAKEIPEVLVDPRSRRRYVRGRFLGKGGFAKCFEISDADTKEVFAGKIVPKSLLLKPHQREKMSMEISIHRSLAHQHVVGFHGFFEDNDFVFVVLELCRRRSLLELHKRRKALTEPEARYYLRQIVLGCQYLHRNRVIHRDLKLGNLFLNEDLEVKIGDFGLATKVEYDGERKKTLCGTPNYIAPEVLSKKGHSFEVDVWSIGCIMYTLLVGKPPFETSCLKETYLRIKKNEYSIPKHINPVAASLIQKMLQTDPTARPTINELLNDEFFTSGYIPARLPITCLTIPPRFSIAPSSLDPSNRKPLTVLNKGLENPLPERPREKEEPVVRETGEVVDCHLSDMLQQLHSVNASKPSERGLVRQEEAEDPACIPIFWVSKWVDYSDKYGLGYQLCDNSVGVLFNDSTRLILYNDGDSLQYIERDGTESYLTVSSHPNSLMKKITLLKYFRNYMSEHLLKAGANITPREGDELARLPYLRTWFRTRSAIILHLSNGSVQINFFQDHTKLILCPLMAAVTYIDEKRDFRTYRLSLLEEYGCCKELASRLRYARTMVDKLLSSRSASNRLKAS
Chain of Tyrosine-protein kinase FRK (Homo sapiens) (P42685 whole entry): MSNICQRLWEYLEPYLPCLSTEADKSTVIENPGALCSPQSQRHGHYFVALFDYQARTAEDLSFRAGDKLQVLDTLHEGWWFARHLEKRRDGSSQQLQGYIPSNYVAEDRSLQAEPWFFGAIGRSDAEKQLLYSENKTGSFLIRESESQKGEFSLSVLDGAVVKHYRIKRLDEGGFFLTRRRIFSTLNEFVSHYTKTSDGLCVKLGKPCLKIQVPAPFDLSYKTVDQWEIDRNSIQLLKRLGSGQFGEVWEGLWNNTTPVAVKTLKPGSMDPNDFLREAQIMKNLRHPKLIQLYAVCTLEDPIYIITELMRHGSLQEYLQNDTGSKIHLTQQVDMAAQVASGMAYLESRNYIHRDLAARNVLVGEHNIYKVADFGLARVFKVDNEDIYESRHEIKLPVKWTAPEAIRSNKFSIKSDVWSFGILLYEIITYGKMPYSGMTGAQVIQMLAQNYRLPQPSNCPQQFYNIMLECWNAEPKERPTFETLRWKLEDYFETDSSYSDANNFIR
Chain of Serine/threonine-protein kinase N2 (Homo sapiens) (Q16513 whole entry, looked up): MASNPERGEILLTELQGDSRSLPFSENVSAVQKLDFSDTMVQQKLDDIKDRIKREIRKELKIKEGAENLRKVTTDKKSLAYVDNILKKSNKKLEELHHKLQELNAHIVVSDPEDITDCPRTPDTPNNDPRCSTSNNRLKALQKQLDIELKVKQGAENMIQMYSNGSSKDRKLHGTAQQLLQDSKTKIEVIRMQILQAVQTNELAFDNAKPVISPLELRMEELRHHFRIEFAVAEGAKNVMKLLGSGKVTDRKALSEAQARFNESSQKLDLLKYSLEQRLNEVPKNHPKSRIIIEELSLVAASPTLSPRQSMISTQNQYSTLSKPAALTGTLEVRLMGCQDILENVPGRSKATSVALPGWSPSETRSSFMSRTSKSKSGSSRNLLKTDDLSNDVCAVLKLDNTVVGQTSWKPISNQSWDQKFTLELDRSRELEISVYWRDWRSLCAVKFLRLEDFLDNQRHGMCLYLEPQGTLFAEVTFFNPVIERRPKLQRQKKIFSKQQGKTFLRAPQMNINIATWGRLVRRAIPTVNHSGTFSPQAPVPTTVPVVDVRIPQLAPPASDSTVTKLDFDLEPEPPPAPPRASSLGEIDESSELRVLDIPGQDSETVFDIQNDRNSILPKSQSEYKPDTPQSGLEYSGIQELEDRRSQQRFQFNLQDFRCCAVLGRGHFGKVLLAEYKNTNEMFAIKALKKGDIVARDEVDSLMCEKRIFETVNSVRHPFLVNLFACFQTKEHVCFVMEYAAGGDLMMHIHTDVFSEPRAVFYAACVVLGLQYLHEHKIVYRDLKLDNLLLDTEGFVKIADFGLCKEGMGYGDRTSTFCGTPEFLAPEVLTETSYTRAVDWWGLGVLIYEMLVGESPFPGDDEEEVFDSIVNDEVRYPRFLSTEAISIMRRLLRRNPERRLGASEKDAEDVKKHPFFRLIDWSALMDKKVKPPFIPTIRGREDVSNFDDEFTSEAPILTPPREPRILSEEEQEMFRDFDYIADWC
Chain of Serine/threonine-protein kinase pim-1 (Homo sapiens) (P11309 whole entry, looked up): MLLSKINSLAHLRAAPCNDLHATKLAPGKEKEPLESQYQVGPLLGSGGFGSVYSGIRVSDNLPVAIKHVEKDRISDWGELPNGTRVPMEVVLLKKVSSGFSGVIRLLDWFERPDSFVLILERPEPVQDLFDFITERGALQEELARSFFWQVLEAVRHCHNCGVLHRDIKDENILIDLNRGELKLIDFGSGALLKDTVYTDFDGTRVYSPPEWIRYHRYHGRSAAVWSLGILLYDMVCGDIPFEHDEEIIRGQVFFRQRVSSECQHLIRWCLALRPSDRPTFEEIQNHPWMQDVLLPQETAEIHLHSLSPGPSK
Chain of Serine/threonine-protein kinase pim-2 (Homo sapiens) (Q9P1W9 whole entry, looked up): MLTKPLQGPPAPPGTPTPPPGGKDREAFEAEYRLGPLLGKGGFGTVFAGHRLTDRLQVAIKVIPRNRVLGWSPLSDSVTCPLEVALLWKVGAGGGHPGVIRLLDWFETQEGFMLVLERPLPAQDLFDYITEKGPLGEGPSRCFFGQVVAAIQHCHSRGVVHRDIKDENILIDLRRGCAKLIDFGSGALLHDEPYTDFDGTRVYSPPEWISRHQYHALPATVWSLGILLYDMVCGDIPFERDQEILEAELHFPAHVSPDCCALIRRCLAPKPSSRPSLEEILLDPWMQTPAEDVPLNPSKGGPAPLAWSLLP

Turning to `O=c1c2ccccc2[nH]c(=S)n1CCN1CCC(=C(c2ccc(F)cc2)c2ccc(F)cc2)CC1`, the residual activity in assay [1] was 107%; in assay [2] it was 103%; in [3] it was 86%; in [4], 87%; in [5] it was 94%; in assay [6], 74%. Moreover, the residual activity in assay [7] came out at 114%; in assay [8], 109%; in assay [9] it was 101%; in assay [10], 89%; in assay [11], 103%; in assay [12], 105%. Further, the residual activity was 89% in assay [13]; 105% in assay [14]; 75% in assay [15]; 133% in [16]; 98% in assay [17]; 99% in [18]. In addition, the residual activity in assay [19] was determined as 104%; in assay [20], 68%.
As for `N#CCCc1ccc2c(c1)-c1[nH]c3ccc([N+](=O)[O-])cc3c1CC(=O)N2`, the residual activity is 68% in assay [5]; 43% in [6]; 57% in assay [7]; 28% in assay [8]; 54% in [9]; 22% in [10]. Further, the residual activity in assay [14] worked out at 69%; in assay [15], 120%.
For `c1ccc(-c2n[nH]c3c2oc2ccccc23)cc1`, the residual activity turned out to be 99% in assay [1]; 100% in assay [2]; 75% in assay [3]; 93% in assay [4]; 97% in [5]; 58% in assay [6]. Besides, the residual activity in assay [13] was determined as 85%; in assay [14] it was 84%; in [15] it was 83%; in assay [16] it was 123%; in assay [17] it was 92%; in assay [18], 90%. The figures for the residual activity in assay [19] and in [20] were 85% and 67%, respectively.
`Cc1cc(Nc2nc(-c3ccccc3)nc3ccccc23)n[nH]1`: the residual activity in assay [1] is 82%; in assay [2] it was 39%; in assay [3] it was 82%; in assay [4], 27%; in assay [8] it was 58%; in assay [9], 46%. Besides, the residual activity in assay [10] worked out at 8%; in [12], 35%; in assay [13] it was 104%; in assay [14], 57%; in assay [15] it was 126%; in assay [19], 73%. For the same compound, the residual activity in [20] came out at 40%.
As to `N#C/C(=C(\N)Sc1ccc(N)cc1)c1ccccc1C(F)(F)F`, the residual activity in assay [1] is 97%; in assay [2], 95%; in assay [3] it was 100%; in assay [4] it was 33%; in assay [5], 91%; in assay [6], 90%. In addition, the residual activity in [7] turned out to be 68%; in assay [8], 48%; in assay [9], 94%; in [10], 95%; in assay [12], 108%; in assay [13], 79%. The residual activity in assay [14] amounted to 83%; in [15], 130%; in assay [16] it was 133%; in [17], 87%; in assay [18] it was 84%; in [19], 85%. Moreover, the residual activity in [20] amounted to 90%.
For the compound `c1ccc(-c2n[nH]cc2-c2ccnc3ccccc23)nc1`, the residual activity was found to be 73% in [5]; 90% in assay [6]; 89% in assay [7]; 103% in assay [8]; 84% in assay [9]; 25% in assay [10]. Besides, the residual activity in assay [11] turned out to be 95%; in assay [12], 102%; in assay [13], 96%; in [14] it was 85%; in assay [17], 99%; in [18] it was 100%. Besides, the residual activity in assay [19] came to 80%; in assay [20], 72%.
Turning to `COc1cc2ncc(-c3ccccc3)nc2cc1OC`, the residual activity in assay [5] was determined as 125%; in assay [6], 85%; in assay [9], 90%; in assay [10], 90%; in assay [13], 81%; in [14] it was 82%. Also, the residual activity in assay [15] was 127%; in assay [16], 144%; in assay [17], 95%; in assay [18] it was 99%; in assay [19], 88%; in [20], 75%.
Turning to `Oc1ccc(-c2nc(-c3ccc(F)cc3)c(-c3ccncc3)[nH]2)cc1`, the residual activity is 108% in assay [1]; 66% in assay [2]; 108% in [3]; 78% in assay [4]; 110% in assay [5]; 80% in assay [6]. Further, the residual activity was determined as 107% in assay [7]; 47% in assay [8]; 65% in assay [9]; 12% in assay [10]; 107% in assay [11]; 98% in assay [12]. For the same compound, the residual activity in assay [13] amounted to 96%; in assay [14] it was 91%; in [15], 125%; in [17] it was 96%; in assay [18], 92%; in [19] it was 94%. Also, in assay [20], the residual activity is 83%.
Regarding `CO[C@@H]1[C@H](N(C)C(=O)c2ccccc2)C[C@H]2O[C@]1(C)n1c3ccccc3c3c4c(c5c6ccccc6n2c5c31)C(=O)NC4`, the residual activity in [1] turned out to be 8%; in assay [2], 4%; in assay [3], 4%; in assay [4] it was 3%; in [5], 102%; in [6], 57%. The residual activity in [7] was 2%; in [8] it was 1%; in assay [9], 33%; in [10] it was 23%; in assay [11], 44%; in assay [12], 29%. For the same compound, the residual activity in assay [13] came out at 33%; in assay [14] it was 16%; in [15] it was 80%; in [16], 94%; in assay [17], 93%; in assay [18] it was 88%. Further, the residual activity in [20] was determined as 61%.
Regarding `COc1cc2ncnc(Nc3ccc(NC(=O)c4ccccc4)cc3)c2cc1OC`, the residual activity came out at 105% in assay [1]; 99% in [2]; 90% in assay [3]; 105% in [5]; 76% in assay [6]; 109% in [9]. The residual activity in [10] came out at 76%; in assay [11], 101%; in [13], 88%; in assay [14], 96%; in assay [15], 85%; in [17] it was 107%. Also, the residual activity in assay [18] amounted to 99%; in assay [19], 105%.
For `O=[N+]([O-])c1ccc(-c2nc(-c3ccc(F)cc3)c(-c3ccncc3)[nH]2)cc1`, the residual activity in [1] was 98%; in [2], 103%; in assay [3], 105%; in assay [4] it was 92%; in assay [5] it was 112%; in assay [6] it was 107%. Moreover, the residual activity in assay [7] is 119%; in [8], 93%; in assay [9], 57%; in assay [10] it was 60%; in assay [11], 98%; in [12] it was 91%. In addition, the residual activity in assay [13] was 99%; in [14] it was 85%; in assay [15], 127%; in [16], 139%; in [17] it was 86%; in assay [18], 95%. In addition, the residual activity in assay [19] is 88%; in [20], 80%.
In the case of `COc1ccc(CNc2nc(N(CCO)CCO)nc3c2ncn3C(C)C)cc1`, the residual activity in [1] was 93%; in [2], 101%; in assay [3], 109%; in assay [4] it was 101%; in assay [5], 100%; in assay [6], 102%. The residual activity was determined as 104% in assay [7]; 77% in assay [8]; 95% in assay [9]; 87% in assay [10]; 122% in [11]; 88% in [12]. In addition, the residual activity in [13] amounted to 87%; in assay [14], 69%; in assay [15] it was 134%; in [16], 130%; in [17] it was 87%; in assay [18], 88%. Moreover, the residual activity was determined as 69% in assay [19] and 58% in assay [20].
As for `O=C(Nc1cccc(Nc2nccc(Nc3cccc(C(F)(F)F)c3)n2)c1)C1CC1`, the residual activity was 100% in [1]; 101% in assay [2]; 90% in [3]; 66% in assay [4]; 128% in assay [5]; 65% in assay [6]. Also, the residual activity was 106% in [7]; 96% in [8]; 53% in assay [9]; 11% in assay [10]; 94% in assay [11]; 80% in assay [12]. The residual activity in [13] turned out to be 66%; in [14], 64%; in assay [15] it was 110%; in assay [16] it was 119%; in [17] it was 104%; in [18], 104%. Further, the residual activity in [19] turned out to be 78%; in [20], 74%.
